Here are results for 40 compounds from the supplement of paper PMC9950053.

Where a name gives a salt, the structure may show the parent alone.

The experiment deals with Danio rerio larvae (5 dpf). Put plainly: excitability (activity period 17 minus period 16, 1-s interval sound) minus DMSO control (percentage points); higher = more acoustic excitability than DMSO larvae. Particulars: 10 µM; exposure time: 3 h pre-incubation + 3 h imaging. The protocol:
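Wild-type 5 dpf zebrafish larvae (n=48 per drug, 96-well plates, 28.5 °C) were exposed to Tocris FDA-approved library compounds at 10 µM (0.1% DMSO) for 3 h before and 3 h during imaging. Images were taken every 6 s during visual (moving coloured lines) and acoustic stimuli, and larvae were tracked with the DeepLabCut-based Z-LaP Tracker. Each behavioural measure is the treated-group mean minus the DMSO vehicle control mean (n=844), in percentage points. This mapping covers compounds with 4-character plate codes.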
In the case of `CN/C(=N\CCSCc1nc[nH]c1C)NC#N` [Cimetidine], the excitability is -2.33.
`O=C1CCc2cc(OCCCCc3nnnn3C3CCCCC3)ccc2N1` [Cilostazol]: the excitability came to 9.2.
Then `CC(C)Nc1cccnc1N1CCN(C(=O)c2cc3cc(NS(C)(=O)=O)ccc3[nH]2)CC1` [Delavirdine mesylate], with 2.93; and `CC(=O)Oc1ccccc1C(=O)O` [Aspirin], with 10.3; and `CN1CC[C@@H](NC(=O)Nc2ccc(C#N)cc2)C[C@@H]1c1nc2ccccc2[nH]1`, with 6.95.
With `Cn1cnc([N+](=O)[O-])c1Sc1ncnc2[nH]cnc12` [Azathioprine], the excitability turned out to be 0.781.
To `CN1CCN(CCCN2c3ccccc3Sc3ccc(Cl)cc32)CC1` [Prochlorperazine dimaleate] belongs 27.2; to `CCCCC1=NC2(CCCC2)C(=O)N1Cc1ccc(-c2ccccc2-c2nnn[nH]2)cc1` [Irbesartan], -0.258.
`O=C(O)CCCc1ccccc1` [Sodium 4-Phenylbutyrate]: the excitability is 2.71.
Then `C[C@]12CC[C@@H]3c4ccc(O)cc4C[C@@H](CCCCCCCCC[S+]([O-])CCCC(F)(F)C(F)(F)F)[C@H]3[C@@H]1CC[C@@H]2O` (stereo not given in full), with 3.06; and `Cc1ccccc1C(=O)Nc1ccc(C(=O)N2CCCC(O)c3cc(Cl)ccc32)c(C)c1` (stereo not given) [Tolvaptan], with 8.2.
To `N[C@@H]1[C@H]2CN(c3nc4c(cc3F)c(=O)c(C(=O)O)cn4-c3ccc(F)cc3F)C[C@@H]12` [Trovafloxacin mesylate] belongs 12.2; to `CC(C)C(=O)OCC(=O)[C@@]12O[C@H](C3CCCCC3)O[C@@H]1C[C@H]1[C@@H]3CCC4=CC(=O)C=C[C@]4(C)[C@H]3[C@@H](O)C[C@@]12C` [Ciclesonide], 6.47; to `CCOC(=O)C1=C(COCCN)NC(C)=C(C(=O)OC)C1c1ccccc1Cl` (stereo not given) [Amlodipine besylate], 1.82.
On to `Cc1ccc(NC(=O)c2ccc(CN3CCN(C)CC3)cc2)cc1Nc1nccc(-c2cccnc2)n1` [Imatinib mesylate], for which the excitability was found to be 13.3.
To `Nc1cccc2c1CN(C1CCC(=O)NC1=O)C2=O` (stereo not given) [Lenalidomide] belongs -1.97.
Then `CN(CCOc1ccc(CC2SC(=O)NC2=O)cc1)c1ccccn1` (stereo not given) [Rosiglitazone], with 17.9.
To `C#C[C@]1(O)CC[C@H]2[C@@H]3CCC4=CC(=O)CC[C@@H]4[C@H]3CC[C@@]21CC` [Levonorgestrel] belongs 3.64; to `O=C(O[C@@H]1C[C@@H]2C[C@H]3C[C@H](C1)N2CC3=O)c1c[nH]c2ccccc12` [Dolasetron mesylate], 10.3.
Consider `CC#C[C@]1(O)CC[C@H]2[C@@H]3CCC4=CC(=O)CCC4=C3[C@@H](c3ccc(N(C)C)cc3)C[C@@]21C` [Mifepristone], for which the excitability is 5.63.
To `CCOC(=O)[C@H](CCc1ccccc1)N[C@H]1CCc2ccccc2N(CC(=O)O)C1=O` [Benazepril hydrochloride] belongs 0.927; to `Cn1nnc2c(C(N)=O)ncn2c1=O` [Temozolomide], 0.618.
In the case of `CCc1c2c(nc3ccc(OC(=O)N4CCC(N5CCCCC5)CC4)cc13)-c1cc3c(c(=O)n1C2)COC(=O)[C@]3(O)CC`, the excitability stood at 8.99.
In the case of `CCOC(=O)c1ncn2c1CN(C)C(=O)c1cc(F)ccc1-2` [Flumazenil], the excitability was found to be 2.65.
Then `C[C@]12CCC(=O)C=C1CC[C@@H]1[C@@H]2[C@@H](O)C[C@@]2(C)[C@H]1CC[C@]2(O)C(=O)CO` [Hydrocortisone], with 3.96.
To `CC(C)(C(=O)c1cccnc1)c1cccnc1` [Metyrapone] belongs 15.8.
Then `COc1cccc2c1C(=O)c1c(O)c3c(c(O)c1C2=O)C[C@@](O)(C(=O)CO)C[C@@H]3O[C@H]1C[C@H](N)[C@H](O)[C@H](C)O1` [Doxorubicin hydrochloride], with 15.5.
For the compound `CCOC(=O)C1=C(C)NC(C)=C(C(=O)OC)C1c1cccc(Cl)c1Cl` (stereo not given) [Felodipine], the excitability is -10.3.
Then `COc1ccc(-c2ccc3cc(C(=O)O)ccc3c2)cc1C12CC3CC(CC(C3)C1)C2` [Adapalene], with 0.726; and `CC(C)C(=O)Nc1ccc([N+](=O)[O-])c(C(F)(F)F)c1` [Flutamide], with -5.48; and `CC/C(=C(\c1ccccc1)c1ccc(OCCN(C)C)cc1)c1ccccc1` [Tamoxifen citrate], with 4.81.
Then `CCOc1cc(CC(=O)N[C@@H](CC(C)C)c2ccccc2N2CCCCC2)ccc1C(=O)O` [Repaglinide], with 9.5; and `COC(c1ccccc1)(c1ccccc1)[C@H](Oc1nc(C)cc(C)n1)C(=O)O` [Ambrisentan], with -1.02; and `NS(=O)(=O)Cc1noc2ccccc12` [Zonisamide], with 4.75.
Then `CC1(C)O[C@@H]2[C@@H](CO[C@@]3(COS(N)(=O)=O)OC(C)(C)O[C@@H]23)O1` [Topiramate], with 2; and `CC(=O)O[C@H]1C(=O)[C@@]2(C)[C@H]([C@H](OC(=O)c3ccccc3)[C@]3(O)C[C@H](OC(=O)[C@H](O)[C@@H](NC(=O)c4ccccc4)c4ccccc4)C(C)=C1C3(C)C)[C@]1(OC(C)=O)CO[C@@H]1C[C@@H]2O` [Taxol], with 2.27; and `CCCCc1nc(Cl)c(CO)n1Cc1ccc(-c2ccccc2-c2nnn[nH]2)cc1` [Losartan potassium], with 6.79.
For `COc1cc2nc(N3CCN(C(=O)c4ccco4)CC3)nc(N)c2cc1OC` [Prazosin hydrochloride], the excitability amounted to 16.4.
Turning to `O=C(O)c1cc(/N=N/c2ccc(S(=O)(=O)Nc3ccccn3)cc2)ccc1O` [Sulfasalazine], the excitability was found to be 0.715.
Then `Cc1nc(-c2ccc(OCC(C)C)c(C#N)c2)sc1C(=O)O` [Febuxostat], with -0.805.
